Screening results as filed in PubChem BioAssay.
Hits are enriched below; roughly 1.1% of the tested compounds scored in any of these assays.
NCOA3 inh: inhibitors of human steroid receptor coactivator 3 (SRC3); Q9Y6Q9; HEK293 GAL4-SRC3 luciferase reporter, luminescence; inhibition, % at 3.6 µM; 360,000 compounds, 0.17% hits; AID 588352;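 active = inhibition above a per-campaign cutoff, the mean of all compounds plus 3 SD, cut at about 60% in these data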;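 note: 0% = DMSO-treated cells and 100% = gossypol-treated cells at 36 µM; higher means less SRC3-driven luciferase light from the GAL4 reporter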
NCOA2 inhibitor: human SRC2 (NCOA2) inhibition | Q15596 | HEK293 GAL4-SRC2 luciferase reporter, luminescence | inhibition, % at 9 µM | 370,000 compounds, 0.17% hits | AID 651957;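 active = inhibition above the mean inhibition of all tested compounds plus 3 SD, set per campaign, cut at about 52% in these data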;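 note: 0% = DMSO treated cells and 100% = cells given Gossypol at 36 µM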
NR5A2 inv ag: suppresses constitutive activity of human LRH-1. O00482. HEK293T StAR-luciferase reporter, LRH-1 transfected, 24 h. inhibition, % at 3.6 µM. 360,000 compounds, 0.13% hits. AID 602396;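 active = inhibition above the mean inhibition of all tested compounds plus 3 SD, cut at about 73% in these data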;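 note: 0% = DMSO wells and 100% = reporter-only cells lacking LRH-1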
Target sequence (O00482 whole entry, looked up): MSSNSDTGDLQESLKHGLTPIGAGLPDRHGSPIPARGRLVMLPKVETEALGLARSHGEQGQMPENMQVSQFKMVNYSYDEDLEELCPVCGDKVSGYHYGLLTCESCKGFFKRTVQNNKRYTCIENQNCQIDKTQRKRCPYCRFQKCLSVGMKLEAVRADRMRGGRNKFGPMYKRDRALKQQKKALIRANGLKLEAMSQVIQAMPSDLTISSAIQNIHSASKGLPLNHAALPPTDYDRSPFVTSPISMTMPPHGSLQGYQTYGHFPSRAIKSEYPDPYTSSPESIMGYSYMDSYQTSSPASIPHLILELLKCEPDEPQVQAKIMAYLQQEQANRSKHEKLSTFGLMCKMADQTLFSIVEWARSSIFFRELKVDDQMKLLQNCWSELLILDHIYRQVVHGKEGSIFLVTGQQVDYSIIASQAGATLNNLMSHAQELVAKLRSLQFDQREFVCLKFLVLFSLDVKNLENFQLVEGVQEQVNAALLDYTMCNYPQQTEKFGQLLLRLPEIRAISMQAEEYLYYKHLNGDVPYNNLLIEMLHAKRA
COUP-TFII inh: NR2F2 (human) inhibition, primary screen | P24468 | HEK293T NGFI-A luciferase reporter, luminescence | inhibition, % at 8.6 µM | 370,000 compounds, 0.7% hits | AID 686940;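 active = inhibition above a per-plate cutoff, mean inhibition of test wells between control levels plus 3 SD, cut at about 38% in these data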;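 note: cells cotransfected with COUP-TFII expression vector driving the NGFI-A reporter; 0% = median of COUP-TF2 test wells and 100% = reporter-only cells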
GalR3 antag: blocks the human galanin receptor 3. O60755. HEK293 GalR3-CNG cAMP membrane potential fluorescence; galR3 body fused to GalR1 C-terminus. inhibition, % at 3 µM. 360,000 compounds, 0.44% hits;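 active = inhibition above the screen-wide average plus 3 SD, cut at about 13% in these data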;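 note: forskolin and galanin both at EC90 stimulate the cells; cAMP rise reported by CNG channel membrane potential dye signal; 0% = forskolin plus galanin with DMSO and 100% = forskolin alone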
SRC1 inh: inhibitors of human steroid receptor coactivator 1 (SRC1). AID 588354. 360,000 compounds, 0.12% hits. inhibition, % at 3.6 µM. HEK293 GAL4-SRC1 luciferase reporter, luminescence. Q15788;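 active = inhibition above the campaign mean plus 3 SD, with each screening campaign given its own cutoff, cut at about 60% in these data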;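 note: 0% = DMSO treated cells and 100% = gossypol at 36 µM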
GalR3 antag conf: GalR3 (human) antagonism, confirmation; shares compounds with GalR3 antag; 1,600 compounds, 59% hits; AID 652245; HEK293 GalR3 CNG cAMP biosensor, membrane potential fluorescence; galR3 fused to GalR1 carboxy tail; challenged with forskolin and galanin at EC90; inhibition, % at 3 µM;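 active = inhibition above the primary screen's cutoff, the mean inhibition of all screened compounds plus 3 SD, cut at about 13% in these data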;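 note: 0% = forskolin plus galanin and 100% = forskolin alone with DMSO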
CNG parental: parental cell agonism counter-screen for GalR3 antagonists; shares compounds with GalR3 antag; HEK293-CNG parental cells, cAMP membrane potential fluorescence; normalised: DMSO wells 0%, forskolin wells 100%; activation, % at 3 µM; 1,600 compounds, 10% hits; in the data active = activation above about 1.3%
Numbers without * were called inactive; . = no result shown.

SMILES	NCOA3 inh	NCOA2 inhibitor	NR5A2 inv ag	COUP-TFII inh	GalR3 antag	SRC1 inh	GalR3 antag conf	CNG parental
CCc1nc2c(OCc3ccc(Cl)cc3)cccn2c1N(C)C(=O)c1ccco1	2	-13	0	7	-5	15	.	.
COc1cccc(C(=O)/C=C/c2ccc(OCC#N)c(OC)c2)c1	47	21	14	18	20*	-8	1	0
COc1cccc(CNC(=O)[C@H]2CCCN2C(=O)[C@H]2CCCN2C(=O)c2cccc(OC)c2)c1	.	14	.	2	-4	.	.	.
CCCC(=O)NC(c1ccc(C(C)C)cc1)c1ccc2cccnc2c1O (stereo unspecified)	54	32	35	-4	-14	-9	.	.
O=C(Cn1nc(-c2ccccc2)ccc1=O)NCCc1ccccc1F	.	-17	.	0	.	.	.	.
CCOCCCNC(=O)C1CCC(CNS(=O)(=O)c2ccc(OC)cc2)CC1 (stereo unspecified)	10	16	1	0	14*	-19	42*	1.9*
O=C1CC(c2ccc3c(c2)OCO3)N=C2N(Cc3ccc4c(c3)OCO4)C/C(=C/c3ccccc3)N12 (stereo unspecified)	.	.	.	3	.	.	.	.
O=C(OC12CCCN(C1)/C(=C/c1ccncc1)C2)c1ccc(F)cc1 (stereo unspecified)	.	27	.	24	.	.	.	.
C#CCNC(=O)C[C@@H]1C(=O)N(CC=C)/C2=C/CCCCC[C@]21C(=O)OCC	.	-30	.	12	.	.	.	.
CCCC1CCC2(CC1)CCC2OC(=S)Nc1ccc(I)cc1 (stereo unspecified)	.	.	.	-10	.	.	.	.
OC(c1ccccc1)(c1nc(/C=C/c2ccccc2)cs1)C(F)(F)F (stereo unspecified)	-17	-1	-27	16	-4	5	.	.
Nc1ncnc2c1ncn2[C@@H]1O[C@H](CO)C[C@H]1O	-9	-12	5	-11	16*	-5	30*	0
COc1ccc(O)c(C(=O)c2cnc3nc4ccccc4n3c2)c1	-7	-14	-8	16	22*	-13	18*	1
COC(=O)[C@@H](N[C@H](/C=C/c1ccccc1)[C@@H](O)Cc1ccccc1)C(C)C	.	-6	.	-11	-7	.	.	.
O=C(COc1ccc2c(c1)oc(=O)c1ccccc12)NC(Cc1ccc(Cl)cc1)C(=O)O (stereo unspecified)	-4	0	-4	-7	26*	2	4	0
CC1CCN(C(=O)/C(=C\c2cccs2)NC(=O)c2ccccc2)CC1	4	6	22	-13	19*	-26	8	0
CC(=O)N1c2ccccc2C(=O)NCC1C(=O)NC(C)(C)C (stereo unspecified)	.	-3	.	8	.	.	.	.
CCn1c(O)c(/C=N/N=C2CCCCC2)c2cc(C3=NNC(=O)CC3)ccc21	21	-40	14	13	25*	-14	6	0
Cc1cnc(C=O)c2cccc([N+](=O)[O-])c12	-16	7	4	-3	34*	-16	14*	0
COc1cc(-c2nn3c(C4CCCCC4)nnc3s2)cc(OC)c1OC	14	7	23	-16	18*	9	8	0
N#Cc1[nH]nc2nc[nH]c(=O)c12	.	-9	.	1	-7	.	.	.
Cc1cc(NCCO)nc(-n2nc(C)cc2C)n1	-39	-6	-10	7	13*	3	0	0
O=C(NCc1ccccc1)[C@@H]1CCCN1C(=O)[C@@H](NS(=O)(=O)c1ccc(F)cc1F)c1ccccc1	.	-20	.	-10	-8	.	.	.
Cc1ccc(S(=O)(=O)Oc2ccccc2/C=N/Nc2ccc(C(=O)O)cc2)cc1	6	16	-4	-2	18*	-3	2	0
C[C@H](O)[C@@H]1CN2CCc3ccc(N4CCOCC4)cc3[C@@H]2C[C@@H]1N(C)C(=O)c1ccccc1F	.	13	.	18	.	.	.	.
SMILES	NCOA3 inh	NCOA2 inhibitor	NR5A2 inv ag	COUP-TFII inh	GalR3 antag	SRC1 inh	GalR3 antag conf	CNG parental
C=CCN1C(=O)[C@@H](CC(=O)N2CCCC2)[C@]2(C(=O)OC)CCCCC=C12	.	-17	.	-1	.	.	.	.
Cc1ccc(C#N)c(SCc2cc3c(cc2Cl)OCO3)n1	5	-25	11	-3	-5	-3	.	.
Cc1ccn(CC(=O)N2CCCC(C(=O)c3cccc4ccccc34)C2)n1 (stereo unspecified)	-3	4	8	20	4	-20	.	.
Cc1ccc2c(c1)nnn2C1CCN(S(=O)(=O)c2ccc(C(=O)O)cc2)CC1	14	-14	-14	-6	-1	-6	.	.
C[C@@H]1CC=C[C@H]2[C@H]1C(=O)N(Cc1ccccc1)[C@H]2c1ccc2ccccc2c1	7	-6	0	-48	.	15	-5	1
O=C(N/N=C1\CC2CC=CC12)c1ccc(Br)cc1 (stereo unspecified)	6	-15	-10	-5	-2	6	.	.
COc1ccc(/C=C/C2=NNC(=O)CC2)cc1	-53	-34	-66	-2	15*	-63	9	0
COc1ccc(/C=C/C(=O)Nc2ccccc2F)cc1S(=O)(=O)N1CCOCC1	-2	3	-1	12	-4	-34	.	.
CCn1ncc(C2=NOC(C(=O)NCc3ccccc3)C2)c1C (stereo unspecified)	-1	13	21	-51	16*	-28	25*	1
Cc1ccccc1CS(=O)(=O)Cc1ccc(C(=O)Nc2cccc(Cl)c2F)o1	.	-7	.	14	.	.	.	.
COc1ccc(/C=C2\CN(Cc3ccccc3)C/C(=C\c3ccc(OC)c(O)c3)C2=O)cc1O	43	52*	16	4	-5	33	.	.
CCC[C@H]1[C@@H](OC(=O)NC2CCC2)CC[C@@]23CCCN2C(=O)CCC[C@@H]13	.	.	.	-12	.	.	.	.
Cc1nc(C)n(CC(=O)N2CCCC(C(=O)c3cccc4ccccc34)C2)n1 (stereo unspecified)	-4	-69	-33	-46	13*	-7	-1	0
CC(NCC1COc2ccccc2O1)C(=O)NCc1ccccc1 (stereo unspecified)	7	11	1	7	13*	8	7	0
C[C@H]1CN=C2N(CCNC(=O)CCC3CCCCC3)[C@H](Cc3ccc(O)cc3)CN21	4	-6	10	6	17*	-4	2	0
OCCNCCOc1ccccc1F	10	2	0	-1	13*	11	0	0
CCCOc1nc2ccccc2cc1/C=C/C(=O)O	20	-9	-20	10	14*	-12	6	1
